From PubChem
VACV E9 pol inh = vaccinia E9 polymerase processive synthesis inhibition; in vitro processive DNA synthesis, absorbance read-out; stronger effect = lower value; 46,000 tested, 0.94% active; normalized absorbance, % (no concentration beside the values); AID 493162; in the data active means normalized absorbance mostly below about 85%, no sharp cut-off; inactive means mostly above about 86%
Large screens that a line does not name were inactive. Shown is part of a subset that was picked to be rich in hits.

COc1ccc2c(c1)sc(=NC(=O)CSCC(=O)NC1CCCCC1)n2C	none
O=C(O)Cn1c2c(c3ccccc31)CSc1ccc(Cl)cc1-2	VACV E9 pol inh 71.1
Cc1ccc(CCNC(=O)c2cc3c(=O)oc4ccc(C)cc4c3s2)cc1	none
Cc1ccc(S(=O)(=O)N2C(=O)CCC2C(=O)N(Cc2nc(-c3cccc(C)c3)no2)C(C)C)cc1 (configuration not stated)	none
CCc1cc2c(=O)c(-c3ccccc3)coc2cc1O	none
Cc1ccc(Nc2ccc3ncnc4c3c2C(=O)c2ccccc2-4)cc1	none
CC(=C/C(=O)O)/C=C/c1ccccc1	none
CCN1CN=C(SCc2cccc(C#N)c2)NC1	none
Cc1cc(N=Cc2cc(Cl)cc(Cl)c2O)no1	VACV E9 pol inh 56
Cc1ccc(-c2csc3ncnc(SCCC(=O)O)c23)cc1	none
CNC(=O)c1cc(-c2ccc(F)cc2)[nH]c1C	none
O=C(c1ccc(Cl)cc1)C1CN(Cc2ccco2)CCC1(O)c1ccc(Cl)cc1 (configuration not stated)	none
COc1ccc(Nc2cc(C(F)(F)F)ccc2Cl)c(C(=O)O)c1	VACV E9 pol inh 60
O=C(Nc1ncn[nH]1)c1ccccc1O	none
Oc1c(Cl)cc(Cl)cc1Sc1cc(Cl)cc(Cl)c1O	VACV E9 pol inh 60.2
CC(C)N=Cc1c(O)[nH]c2ccccc12	none
Cc1ccc(C(=O)CCC(=O)Nc2nnc(C)s2)cc1	none
CCOC(=O)Oc1cc(N)c(Cl)cc1Cl	none
CSCCC(C(=O)O)N1C(=O)CSC1=S (configuration not stated)	none
CC(C)Cn1c2ccccc2c2nc3ccccc3nc21	none
COc1ccc(CNc2ccccn2)cc1OC	none
CN1/C(=C(/O)c2ccccc2)C(=O)c2ccccc2S1(=O)=O	none
CCc1cc2c(=O)c(-c3nc4ccccc4[nH]3)c(C)oc2cc1O	none
O=S1(=O)CCC(NC2CCS(=O)(=O)C2)C1 (configuration not stated)	none
CCN(C(=O)Cn1c(-c2ccco2)nc2ccccc21)c1ccccc1	none
c1ccc(-c2cn3c(nc4ccccc43)s2)cc1	VACV E9 pol inh 80.5
CN(C)c1ccc(NC(=O)COc2ccc(C#N)cc2)cc1	none
CN1CCN(c2nc(-c3ccccc3)c3ccccc3n2)CC1	none
CC(=O)Nc1ccc(Nc2nc(-c3ccccc3)c3cc(Br)ccc3n2)cc1	none
COc1cccc(-c2nc3sc4c(c3c(=O)o2)CCCC4)c1	none
CCCC(=O)Nc1cccc(N)c1	none
CC1=C(/C=C/C(C)=C/C=C/C(C)=C\C(=O)O)C(C)(C)CCC1	VACV E9 pol inh 29
COC(=O)c1ccc(Nc2cc(C)nc3ccccc23)cc1	none
Cc1ccc(-n2nc(C)c3c(C)c(CCC(=O)NCC4CCN(C5CCCC5)C4)c(C)nc32)cc1C (configuration not stated)	none
CSCCC(C(=O)O)n1c(O)c(/C=C2\C=Nc3ccccc32)sc1=S (configuration not stated)	VACV E9 pol inh 78
Fc1ccccc1-c1ncc2ccccn12	none
O=C(O)Cn1cc(C(=O)C2CC2)c2ccccc21	none
C=CCOc1ccccc1CNc1ncn[nH]1	none
Fc1ccc(-c2csc(=Nc3ccccc3)n2Cc2cccnc2)cc1	none
CCN(c1ccccc1)S(=O)(=O)c1ccc2[nH]cc(C(=O)N3CCC(C)CC3)c(=O)c2c1	none
COc1ccc(Nc2cc(-c3ccccc3)nc3nncn23)cc1OC	none
CCOC(=O)c1ccc(CN)cc1	none
COc1ccc(CSC2=C(C#N)C(=O)NC3(CCCCC3)S2)cc1	VACV E9 pol inh 71
CCOC(=O)c1ccc(N=C(N)SCc2ccc(Cl)cc2)cc1	VACV E9 pol inh 64.6
COc1ccc2[nH]c3c(N(C)C)ncnc3c2c1	VACV E9 pol inh 64
CCC(=O)c1cc(Cl)cc(Cl)c1O	none
Oc1c(Cl)cc(Cl)cc1C=Nc1ccc2n[nH]nc2c1	none
CCN1C(=O)C(=Cc2ccc(N3CCOCC3)cc2OC)C(=O)N(CC)C1=S	none
Cc1cc(NCCN2CCCCC2)c2ccc3ccccc3c2n1	VACV E9 pol inh 22
O=C(O)c1ccccc1-c1nc2ccccc2s1	none
COc1ccc2c(c1)c(-c1csc(N)n1)c(C)n2C	none
N#CCc1nnc2n1-c1ccccc1SC2	none
CC(C)C1Nc2ccc(C(F)(F)F)cc2NC1=O (configuration not stated)	none
COc1ccc(C2=C(C#N)C(=O)OC2)cc1	none
O=C(NCc1ccc(F)cc1)c1ccc(N2CCCS2(=O)=O)cc1	none
CN(Cc1ccco1)C(=O)c1c[nH]c2ccc(S(=O)(=O)Nc3ccccc3F)cc2c1=O	none
